From ChEMBL document CHEMBL3988442, “University of Dundee, Small-Polar-MMV Screening Library” (2021) come the findings set out here.

For some of these results: Measured potencies and affinities stand elsewhere.

What all share (design): scale not given: direction of the effect not stated beside the values
For experiment [1], the target named is Protein translocase subunit SecA (Escherichia coli (strain K12)) (UniProt P10408). In words: Assay to Identify E. coli SecA ATPase Inhibitors. The class given is functional. The following applies: 30 µM.
Chain of Protein translocase subunit SecA (Escherichia coli (strain K12)) (P10408 whole entry): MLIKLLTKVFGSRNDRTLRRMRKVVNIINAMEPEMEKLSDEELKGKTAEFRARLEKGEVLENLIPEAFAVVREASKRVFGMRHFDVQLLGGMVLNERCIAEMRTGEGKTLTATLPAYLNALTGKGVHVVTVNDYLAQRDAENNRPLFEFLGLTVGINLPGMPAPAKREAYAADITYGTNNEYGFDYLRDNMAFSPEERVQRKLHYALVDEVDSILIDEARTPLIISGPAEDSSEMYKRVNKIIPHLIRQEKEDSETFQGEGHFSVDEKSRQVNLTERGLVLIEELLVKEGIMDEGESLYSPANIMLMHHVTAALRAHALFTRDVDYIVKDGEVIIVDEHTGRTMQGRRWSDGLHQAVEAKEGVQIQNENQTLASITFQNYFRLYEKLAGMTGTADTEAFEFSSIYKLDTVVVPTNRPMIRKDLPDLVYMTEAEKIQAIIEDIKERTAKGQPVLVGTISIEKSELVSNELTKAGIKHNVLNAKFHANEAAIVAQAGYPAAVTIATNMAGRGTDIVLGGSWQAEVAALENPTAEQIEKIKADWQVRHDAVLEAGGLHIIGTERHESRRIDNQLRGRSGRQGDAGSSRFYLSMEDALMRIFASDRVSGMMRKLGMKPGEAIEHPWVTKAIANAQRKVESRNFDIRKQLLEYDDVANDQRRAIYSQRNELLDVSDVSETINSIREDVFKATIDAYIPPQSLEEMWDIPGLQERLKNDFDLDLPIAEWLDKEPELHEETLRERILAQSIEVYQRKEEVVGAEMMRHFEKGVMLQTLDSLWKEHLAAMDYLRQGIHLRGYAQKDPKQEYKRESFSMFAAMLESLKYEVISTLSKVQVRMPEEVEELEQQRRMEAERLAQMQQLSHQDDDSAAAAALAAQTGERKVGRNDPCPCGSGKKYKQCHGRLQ
Experiment [2] has as its target T1, Ubiquitin-activating enzyme e1, putative (Leishmania donovani (strain BPK282A1)) (UniProt E9BSI1).
T1 sequence (whole entry): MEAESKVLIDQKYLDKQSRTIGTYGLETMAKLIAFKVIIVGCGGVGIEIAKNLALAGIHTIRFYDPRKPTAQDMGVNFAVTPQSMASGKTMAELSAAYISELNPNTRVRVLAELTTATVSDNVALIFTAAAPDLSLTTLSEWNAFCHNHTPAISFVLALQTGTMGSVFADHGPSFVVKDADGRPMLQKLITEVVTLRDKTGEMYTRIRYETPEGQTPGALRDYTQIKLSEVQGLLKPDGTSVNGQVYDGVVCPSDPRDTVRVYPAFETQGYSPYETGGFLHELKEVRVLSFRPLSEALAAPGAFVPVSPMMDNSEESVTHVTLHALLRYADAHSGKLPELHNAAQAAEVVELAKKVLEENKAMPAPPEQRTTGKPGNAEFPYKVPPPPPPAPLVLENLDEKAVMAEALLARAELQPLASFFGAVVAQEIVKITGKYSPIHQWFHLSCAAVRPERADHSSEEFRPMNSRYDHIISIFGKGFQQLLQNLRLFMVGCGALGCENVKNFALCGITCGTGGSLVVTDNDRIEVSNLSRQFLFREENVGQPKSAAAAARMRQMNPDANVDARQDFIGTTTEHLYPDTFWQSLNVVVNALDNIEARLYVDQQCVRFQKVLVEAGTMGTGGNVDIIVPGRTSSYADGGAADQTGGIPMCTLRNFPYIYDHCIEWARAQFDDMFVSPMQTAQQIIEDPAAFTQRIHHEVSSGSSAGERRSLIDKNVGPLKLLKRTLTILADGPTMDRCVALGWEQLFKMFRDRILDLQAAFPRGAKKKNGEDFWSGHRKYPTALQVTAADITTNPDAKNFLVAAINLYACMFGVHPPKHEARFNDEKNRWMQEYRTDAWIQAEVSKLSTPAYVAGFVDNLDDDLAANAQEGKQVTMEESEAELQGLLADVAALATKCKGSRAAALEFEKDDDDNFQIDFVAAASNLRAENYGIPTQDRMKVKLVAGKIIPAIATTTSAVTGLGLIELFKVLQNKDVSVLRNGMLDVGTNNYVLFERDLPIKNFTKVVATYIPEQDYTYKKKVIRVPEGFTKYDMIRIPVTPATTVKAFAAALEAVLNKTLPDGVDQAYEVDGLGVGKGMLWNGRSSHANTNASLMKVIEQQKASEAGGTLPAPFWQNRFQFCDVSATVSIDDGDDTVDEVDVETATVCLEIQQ
In words: Leishmania donovani Ubiquitin Activating Enzyme (LdE1). The class given is functional. Conditions: 30 µM.

Experiment [3] deals with AMP-activated protein kinase, AMPK (Homo sapiens) (UniProt P54646+O43741+P54619+Q9UGJ0+Q9Y478+Q13131+Q9UGI9). In words: AMP-dependent Kinase enzyme assay. An in vitro enzyme assay that detects ADP turnover that is directly proportional to AMPK activity. This uses naive AMPK that is activated during the assay with MK-8722. The class given is functional. Conditions: 30 µM.

The target in experiment [4] is Sialic acid-binding Ig-like lectin 9 (Homo sapiens) (UniProt Q9Y336). In words: Hs-Siglec9 ALPHAscreen SOP 20170721. The following applies: 10 µM. A general note: Alpha assays give light when donor and acceptor beads are brought close together.
Chain of Sialic acid-binding Ig-like lectin 9 (Homo sapiens) (Q9Y336 whole entry): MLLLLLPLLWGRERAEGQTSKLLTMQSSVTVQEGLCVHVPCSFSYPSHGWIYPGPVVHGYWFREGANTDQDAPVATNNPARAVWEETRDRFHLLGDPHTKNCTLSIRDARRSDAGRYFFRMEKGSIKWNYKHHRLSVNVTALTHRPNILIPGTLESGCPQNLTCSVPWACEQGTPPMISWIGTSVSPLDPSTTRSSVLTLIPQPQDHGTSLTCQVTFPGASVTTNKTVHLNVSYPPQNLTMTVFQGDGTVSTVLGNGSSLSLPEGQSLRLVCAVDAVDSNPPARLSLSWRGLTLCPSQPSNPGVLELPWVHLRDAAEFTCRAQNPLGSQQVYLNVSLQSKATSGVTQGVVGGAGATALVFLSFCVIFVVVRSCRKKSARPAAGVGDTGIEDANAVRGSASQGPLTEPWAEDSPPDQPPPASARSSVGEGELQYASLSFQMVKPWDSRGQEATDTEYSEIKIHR
For the next experiment, the system named is Trypanosoma cruzi. Nature of the experiment: Trypanosoma cruzi phosphomannomutase and mannose-1-phosphate guanylyltransferase assay. The class given is functional. The following applies: 10 µM.
The target of experiment [5] is T2, Arginase-2, mitochondrial (Homo sapiens) (UniProt P78540).
T2 sequence (whole entry): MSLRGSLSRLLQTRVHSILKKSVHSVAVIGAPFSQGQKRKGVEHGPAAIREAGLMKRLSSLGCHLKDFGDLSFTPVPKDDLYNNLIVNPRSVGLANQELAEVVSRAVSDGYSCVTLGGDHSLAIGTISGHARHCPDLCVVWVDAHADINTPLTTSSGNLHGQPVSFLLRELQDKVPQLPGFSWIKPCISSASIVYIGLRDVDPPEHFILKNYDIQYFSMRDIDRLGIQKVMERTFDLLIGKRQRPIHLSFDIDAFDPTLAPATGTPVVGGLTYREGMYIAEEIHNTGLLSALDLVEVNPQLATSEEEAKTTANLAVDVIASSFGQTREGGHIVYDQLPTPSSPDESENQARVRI
Nature of the experiment: in vitro enzyme assay to detect the production of urea directly proportional to the activity of Arginase II. Note: in the data most compounds retested in dose-response had high values. It counts as functional. The following applies: 33.3 µM.

For experiment [6], the target named is T3, Proteasome subunit beta (Trypanosoma cruzi) (UniProt O96673).
T3 sequence (whole entry): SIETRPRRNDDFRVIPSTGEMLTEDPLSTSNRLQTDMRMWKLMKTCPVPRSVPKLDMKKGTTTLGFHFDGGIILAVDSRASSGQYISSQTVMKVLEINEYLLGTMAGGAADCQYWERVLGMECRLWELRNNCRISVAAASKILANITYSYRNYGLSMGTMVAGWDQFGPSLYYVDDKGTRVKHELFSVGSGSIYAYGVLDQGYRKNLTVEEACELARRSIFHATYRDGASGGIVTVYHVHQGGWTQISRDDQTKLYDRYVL
In words: Trypanosoma cruzi proteasome chymotrypsin-like activity (TcProtChymo) assay. Note: in the data most compounds retested in dose-response had high values. The class given is functional. Conditions: 9.37 µM.

The next experiment is filed under the species Homo sapiens. Nature of the experiment: To identify inhibition of the IFN signalling (Jak-Stat) pathway via expression of an eGFP reporter gene under the control of an IFN-stimulated response element (ISRE) containing MxA promoter. The class given is functional. Conditions: 30 µM.
Experiment [7] concerns the target T4, Tyrosyl-tRNA synthetase, putative (Trypanosoma cruzi (strain CL Brener)) (UniProt Q4DSP6).
T4 sequence (whole entry): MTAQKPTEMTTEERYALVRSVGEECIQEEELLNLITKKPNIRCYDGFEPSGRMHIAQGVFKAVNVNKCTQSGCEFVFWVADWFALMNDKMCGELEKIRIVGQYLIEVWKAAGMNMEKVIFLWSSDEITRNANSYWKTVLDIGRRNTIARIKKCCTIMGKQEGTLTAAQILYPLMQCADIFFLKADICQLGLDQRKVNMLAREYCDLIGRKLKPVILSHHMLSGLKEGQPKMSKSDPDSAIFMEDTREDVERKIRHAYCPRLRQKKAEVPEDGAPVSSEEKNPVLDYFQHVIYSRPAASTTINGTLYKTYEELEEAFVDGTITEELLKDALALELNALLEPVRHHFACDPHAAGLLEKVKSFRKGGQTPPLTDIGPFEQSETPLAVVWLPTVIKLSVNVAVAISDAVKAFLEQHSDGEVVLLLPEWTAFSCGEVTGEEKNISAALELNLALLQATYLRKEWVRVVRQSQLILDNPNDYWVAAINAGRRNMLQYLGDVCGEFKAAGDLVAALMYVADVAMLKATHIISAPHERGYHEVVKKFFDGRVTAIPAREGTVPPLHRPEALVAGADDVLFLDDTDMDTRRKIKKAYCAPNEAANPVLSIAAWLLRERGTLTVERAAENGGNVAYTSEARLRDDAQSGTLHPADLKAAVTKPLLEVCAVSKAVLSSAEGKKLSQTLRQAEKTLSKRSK
Nature of the experiment: Trypanosoma cruzi tyrosyl tRNA synthetase (TcYRS) _High Tyrosine SOP. Note: in the data most compounds retested in dose-response had high values. The class given is functional. Conditions: 30 µM.

Experiment [8] has as its target T4, Tyrosyl-tRNA synthetase, putative (Trypanosoma cruzi (strain CL Brener)). In words: Trypanosoma cruzi tyrosyl tRNA synthetase (TcYRS) SOP. It counts as functional. Conditions: 30 µM.
Experiment [9] addresses Chromo domain-containing protein 1 (Saccharomyces cerevisiae (strain ATCC 204508 / S288c) (Baker's yeast)) (UniProt P32657). Nature of the experiment: ScCHD-1 Enzyme Inhibition Assay. Note: in the data most compounds retested in dose-response had high values. Conditions: 30 µM. The class given is functional.

Chain of Chromo domain-containing protein 1 (Saccharomyces cerevisiae (strain ATCC 204508 / S288c) (Baker's yeast)) (P32657 whole entry, the tested form may be a part): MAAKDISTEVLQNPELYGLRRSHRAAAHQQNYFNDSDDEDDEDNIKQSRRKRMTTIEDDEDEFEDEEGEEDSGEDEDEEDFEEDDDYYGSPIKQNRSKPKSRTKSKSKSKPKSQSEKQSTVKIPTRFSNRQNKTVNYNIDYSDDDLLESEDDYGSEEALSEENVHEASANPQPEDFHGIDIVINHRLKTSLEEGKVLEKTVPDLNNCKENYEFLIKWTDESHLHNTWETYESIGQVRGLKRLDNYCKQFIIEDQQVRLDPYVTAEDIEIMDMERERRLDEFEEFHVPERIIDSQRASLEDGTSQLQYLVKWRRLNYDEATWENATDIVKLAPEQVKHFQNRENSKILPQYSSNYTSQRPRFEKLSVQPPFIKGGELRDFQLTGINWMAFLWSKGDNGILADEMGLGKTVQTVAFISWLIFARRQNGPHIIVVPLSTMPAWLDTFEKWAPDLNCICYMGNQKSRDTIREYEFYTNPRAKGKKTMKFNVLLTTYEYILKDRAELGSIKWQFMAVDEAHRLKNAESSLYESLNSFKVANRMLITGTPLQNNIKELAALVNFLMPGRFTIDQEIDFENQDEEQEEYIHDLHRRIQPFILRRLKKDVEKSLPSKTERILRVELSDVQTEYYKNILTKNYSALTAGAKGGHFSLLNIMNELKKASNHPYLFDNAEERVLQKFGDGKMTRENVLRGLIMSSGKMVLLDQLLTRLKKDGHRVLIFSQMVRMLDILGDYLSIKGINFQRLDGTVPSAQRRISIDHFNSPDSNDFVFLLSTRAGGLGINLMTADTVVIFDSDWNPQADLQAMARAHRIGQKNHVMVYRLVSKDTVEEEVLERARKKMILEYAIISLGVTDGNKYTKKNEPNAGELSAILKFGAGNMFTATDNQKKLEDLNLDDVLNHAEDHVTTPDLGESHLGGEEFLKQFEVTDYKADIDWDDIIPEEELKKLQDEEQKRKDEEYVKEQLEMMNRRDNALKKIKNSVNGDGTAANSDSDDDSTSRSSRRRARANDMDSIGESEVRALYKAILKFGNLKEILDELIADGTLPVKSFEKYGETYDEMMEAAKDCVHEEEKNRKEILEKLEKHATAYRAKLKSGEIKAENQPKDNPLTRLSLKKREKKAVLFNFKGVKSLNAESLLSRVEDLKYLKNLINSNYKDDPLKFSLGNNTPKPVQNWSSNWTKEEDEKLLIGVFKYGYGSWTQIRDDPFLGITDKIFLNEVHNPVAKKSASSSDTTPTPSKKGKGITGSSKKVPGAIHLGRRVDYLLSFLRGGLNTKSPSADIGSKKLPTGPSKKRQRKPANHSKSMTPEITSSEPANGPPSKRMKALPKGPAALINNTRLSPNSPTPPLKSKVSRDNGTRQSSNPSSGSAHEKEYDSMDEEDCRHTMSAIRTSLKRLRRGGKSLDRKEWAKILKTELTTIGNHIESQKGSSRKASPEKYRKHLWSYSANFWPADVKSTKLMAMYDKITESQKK

Take `CCC(CC)C(CNC(=O)Nc1ccc(C)cc1)N1CCOCC1` (stereo not drawn): the Percent Effect in experiment [1] is -3.76%; in [2] it was 22.8%; in experiment [3] it was -8.69%; in experiment [4], -4.59%; in the experiment on Trypanosoma cruzi it was 4.63%; in experiment [5], -0.76%. Further, the Percent Effect was 3.52% in experiment [6]; 5.24% in the experiment filed under Homo sapiens; -25.1% in experiment [7]; 21.5% in [8]; -8.39% in [9].
With `Cc1cc(-c2cnc(NCc3cccnc3)nc2C(C)(C)C)on1`, the Percent Effect in experiment [1] was -1.82%; in experiment [2], 0%; in experiment [3], 24.3%; in experiment [4] it was 4.38%; in the experiment with Trypanosoma cruzi, -3.74%; in experiment [5], -0.699%. For the same compound, the Percent Effect is 8.37% in experiment [6]; 43.3% in the experiment listed under Homo sapiens; 6.38% in experiment [7]; 6.41% in [8]; -0.51% in experiment [9].
Take `COc1cccc(C(=O)N2CCc3ncnc(C)c3CC2)c1`: the Percent Effect in experiment [1] is -2.5%; in experiment [2], 2.74%; in experiment [3], -0.34%; in [4] it was 2.4%; in the experiment on Trypanosoma cruzi, -5.16%; in experiment [5], 0.399%. Besides, the Percent Effect in [6] was 10.4%; in the experiment listed under Homo sapiens, 2.5%; in experiment [7], 6.25%; in experiment [8], 11.1%; in experiment [9] it was -8.63%.
Consider `CSc1ccc(CNC(c2ccccc2)c2nccn2C)cc1` (stereo not drawn), for which the Percent Effect is -5.49% in [1]; 21.6% in [2]; -4% in experiment [3]; 8.74% in experiment [4]; 7.71% in the experiment with Trypanosoma cruzi; -2.77% in experiment [5]. In addition, the Percent Effect in [6] was 11.1%; in the experiment listed under Homo sapiens it was 24.1%; in experiment [7] it was 10.9%; in experiment [8], 30.5%; in experiment [9], -6.68%.
On to `CC1(C)CC(N2Cc3nc(N4CCOCC4)ncc3C2=O)CC(C)(C)N1`, for which the Percent Effect was -6.55% in experiment [1]; 2.6% in experiment [2]; 1.41% in [3]; 1.23% in [4]; -9.93% in the experiment with Trypanosoma cruzi; 2.76% in [5]. For the same compound, the Percent Effect in experiment [6] is 10.8%; in the experiment filed under Homo sapiens, 13.3%; in experiment [7], 0%; in experiment [8], -1.24%; in experiment [9], -0.541%.
Regarding `c1csc(-c2nc(CN3CCOC(Cn4cncn4)C3)co2)c1` (stereo not drawn), the Percent Effect is -2.48% in experiment [1]; 10.8% in experiment [2]; -9.47% in experiment [3]; -3.91% in [4]; -0.0943% with Trypanosoma cruzi; -6.01% in experiment [5]. The Percent Effect in experiment [6] is 20.4%; in the experiment filed under Homo sapiens it was 9.28%; in experiment [7] it was 9.36%; in experiment [8], 18.5%; in [9], -5.77%.
On to `COc1ccc(Cl)cc1NCC(=O)NCCc1ccccn1`, for which the Percent Effect was -3.56% in experiment [1]; -5.41% in experiment [2]; -7.1% in experiment [3]; 3.7% in experiment [4]; -7.64% in the experiment with Trypanosoma cruzi; 0.401% in experiment [5]. Further, the Percent Effect was 1.62% in experiment [6]; 20.4% in the experiment listed under Homo sapiens; 0.493% in experiment [7]; 1.24% in [8]; 0.208% in experiment [9].
For `COCCN(C)C(=O)Cn1cccc(OC)c1=O`, the Percent Effect in experiment [1] was -0.736%; in experiment [2] it was 5.48%; in experiment [3], -9.15%; in [4], 4.8%; with Trypanosoma cruzi it was -8.53%; in [5], 3.99%. For the same compound, the Percent Effect was 18.4% in experiment [6]; 4.06% in the experiment filed under Homo sapiens; -3.12% in experiment [7]; -1.24% in experiment [8]; -2.41% in experiment [9].
